Most compounds without a hit are left out; they make up all but 11% or so of the library.
PNC inhibitor: High Content Assay for Compounds that inhibit the Assembly of the Perinucleolar Compartment | activity change (PNC), negative = inhibition, % at 10 µM | AID 2417, 2010 | PC3M PTB-GFP, PNC prevalence imaging, 16 h; stronger effect = lower value | hit rate 3.1% among 140,000;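 active = readout at or below -70, meaning at least 70% loss of cells showing the perinucleolar compartment, a nuclear body marking cancer cells; inconclusive = readout between -30 and a set limit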;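 note: plate controls were DMSO wells for no effect and camptothecin positive control wells for full effect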
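Read-out is percentage of cells bearing a perinucleolar compartment, from automated 20x imaging of fixed, Hoechst-stained PC3M PTB-GFP cells. Cells were seeded 4 h, then exposed 16 h to compound (23 nl of library stock) in duplicate plates.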
HPGD inh: qHTS Assay for Inhibitors of HPGD (15-Hydroxyprostaglandin Dehydrogenase). 15-hydroxyprostaglandin dehydrogenase [NAD(+)] (Homo sapiens), P15428. purified HPGD, NADH fluorescence kinetic, PGE2 substrate. Potency, µM, for inactives: top-dose activity change, negative = inhibition, most hits filed as inhibitors. hit rate 4.3% among 150,000. AID 894, 2007; note: potency is the fitted concentration of half-maximal effect
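NADH formation kinetics: reaction with 30 uM PGE2 and 1 mM NAD+ (final), 20 nM enzyme, Tris-HCl pH 8 with Tween 20, after 15 min compound preincubation at room temperature. Fluorescence change, last versus first of five reads.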
ALDH1A1 block: qHTS Assay for Inhibitors of Aldehyde Dehydrogenase 1 (ALDH1A1); Purified ALDH1A1, NADH fluorescence, propionaldehyde substrate; hit rate 7.3% among 220,000; AID 1030, 2008; Potency, µM (top dose mostly 75.3 µM), for the others: at the highest dose activity, negative = inhibition, usual class: inhibitors;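 note: potency is the fitted concentration of half-maximal effect; plate controls were no enzyme wells and a reference inhibitor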
Target sequence (P00352 whole entry, looked up): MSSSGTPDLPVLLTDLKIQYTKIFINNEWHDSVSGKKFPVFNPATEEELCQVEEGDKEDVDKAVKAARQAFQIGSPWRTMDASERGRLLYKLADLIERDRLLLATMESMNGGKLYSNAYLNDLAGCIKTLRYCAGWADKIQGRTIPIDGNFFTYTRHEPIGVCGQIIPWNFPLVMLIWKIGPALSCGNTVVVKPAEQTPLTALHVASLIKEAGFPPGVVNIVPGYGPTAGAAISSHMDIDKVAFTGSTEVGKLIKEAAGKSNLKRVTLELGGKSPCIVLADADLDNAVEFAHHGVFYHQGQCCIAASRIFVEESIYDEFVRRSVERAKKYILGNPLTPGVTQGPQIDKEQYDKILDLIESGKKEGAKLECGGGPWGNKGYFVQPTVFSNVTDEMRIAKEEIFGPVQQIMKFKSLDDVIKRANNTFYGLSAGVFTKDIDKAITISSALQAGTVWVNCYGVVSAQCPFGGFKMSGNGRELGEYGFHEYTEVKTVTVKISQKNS
* marks the source's active call; other numbers are inactive results; u = inconclusive; x = not tested or not shown; [ ] = another dose, or the depositor's remark. Unless noted, calls come from the whole dose curve; as a rule, active = well fitted inhibition curve with a large enough effect (not every such curve was filed as active); inconclusive = small, poorly fitted or top-dose-only effect, or another doubt; inactive = no such curve, though single readings can be large or run the other way. Unless noted, % is set by controls: 0 for no effect and ±100 for the full control effect.

SMILES | PNC inhibitor | HPGD inh | ALDH1A1 block
Cc1ccc2nc(N3C(=O)C(O)=C(C(=O)c4ccco4)C3c3cccs3)sc2c1 (stereo unspecified) | -11 | 14µM* | u
Cc1nc(CSc2nsc(/C=C/N(C)C)c2C#N)cs1 | x | x | 6.3µM*
O=C(O)c1ccccc1/C=N/NC(=S)NCc1ccccc1 | x | x | 10%
O=[N+]([O-])c1ccc(N2CCCCC2)nc1 | -22 | -6% | u
COc1ccc(C(=O)C(CN2CCOCC2)c2ccccc2)cc1 (stereo unspecified) | 18 | 1% | -6%
Cc1ccc2[nH]c(=O)c(CN(CCCN3CCOCC3)Cc3nnnn3C3CCCC3)cc2c1 | -100* | -3% | u
COc1ccc(NC(=O)CN2C(=O)C(C)SC(C)C2=O)c(OC)c1 (stereo unspecified) | 33 | -9% | u
CCn1c(N)c(C(=O)NCc2cccnc2)sc1=S | 36 | -6% | 1%
CCn1c(SCC(=O)N/N=C(\C)c2ccncc2)nnc1-c1ccccc1 | x | x | 1%
COc1ccc(C(=O)NC(=S)Nc2nc(C)c(C(=O)N(C)C)s2)cc1 | u | -16% | u
CCc1c(C(=O)Nc2ccc(S(=O)(=O)N3CCOCC3)cc2)csc1C | -16 | -15% | u
CC1(C(=O)NC2CCCCCCC2)CC1(Cl)Cl (stereo unspecified) | 16 | u | -9%
COc1ccc(C2=CC(c3c(C)nn(-c4ccccc4)c3Cl)n3nnnc3N2)cc1OC (stereo unspecified) | u | -15% | u
C/[N+]([O-])=C1\Cc2ccccc2C1=O | -11 | -12% | 3.5µM*
CC(C)CN1CC[C@@]2(CCCN(C(=O)c3ccco3)C2)C1 | x | -5% | 0.45µM*
Cc1ccccc1Oc1ccc(-c2nc(N)nc(N)n2)cc1 | u | 25µM* | u
CCCn1c(SCC(=O)Nc2cc(S(=O)(=O)N(C)C)ccc2OC)n[nH]c1=O | x | x | -5%
COc1ccc(C(=O)NCc2nnc(SCC(=O)N3CCc4ccccc43)n2C2CCCCC2)cc1 | 48 | -7% | 22%
COc1ccc(NC(=O)CSc2nnc(Cn3c(=O)sc4ccccc43)n2C)c(OC)c1 | -22 | -14% | u
CC(C)c1c(O)nc(SCC(=O)N2CCOCC2)[nH]c1=O | 7 | -9% | 7%
O=C(Cn1cc(CCO)nn1)N1CCNCC1 | x | x | -3%
COc1ccc(OCCN(C)Cc2ccccc2)cc1 | -4 | -11% | 5%
CCCCNC(=O)C(Sc1ccccc1)c1ccccc1 (stereo unspecified) | 38 | -10% | -2%
FC(F)(F)c1cccc(Cn2nnnc2-c2cccc(C(F)(F)F)c2)c1 | -30 | -13% | 6%
CCn1c(C)cc2c(c1=O)C(c1ccc3c(c1)OCO3)C(C#N)=C(N)O2 (stereo unspecified) | 34 | -15% | -16%
SMILES | PNC inhibitor | HPGD inh | ALDH1A1 block
O=C(Nn1cnc2ccccc2c1=O)C1CCCCC1 | u | -8% | 7%
O=C(c1cc(-c2ccco2)on1)N1CCOCC1 | 76 | -27% | u
Cc1ccc(NC(=O)NC(=O)CN2C(=O)NC3(CCc4ccccc43)C2=O)c(C)c1 (stereo unspecified) | u | -23% | 4%
CN(C)C(=O)c1ccc(-c2nccc(-n3ccnc3)n2)cc1 | x | x | 6%
CCC(C)[C@H](NC(=O)Nc1ccccc1F)C(=O)OC (stereo partly specified) | x | x | -1%
Cc1ccc(S(=O)(=O)N/N=C/c2cccc([N+](=O)[O-])c2)cc1 | u | -3% | u
Nc1c(S(=O)(=O)O)cc(Nc2ccc(Nc3nc(Cl)nc(Nc4ccc(S(=O)(=O)O)cc4)n3)c(S(=O)(=O)O)c2)c2c1C(=O)c1ccccc1C2=O | x | 16µM* | -10%
CN(C)c1ccc(C(CC(=O)c2ccccc2)C2CCCCC2=O)cc1 (stereo unspecified) | 78 | 2% | u
C(=C\CSc1nnnn1-c1ccccc1)/CSc1nnnn1-c1ccccc1 | u | u | 0.1µM*
COc1ccc(C2C(C(=O)NCc3ccccn3)c3ccccc3C(=O)N2C)cc1OC (stereo unspecified) | -88* | -15% | -5%
O=C(NCCc1ccccn1)c1cccc(S(=O)(=O)N2CCc3ccccc32)c1 | x | x | 20µM*
FC(F)(F)c1cccc(NC(=S)Nc2ccc(Cl)c(Cl)c2)c1 | x | x | 13µM*
O=C(O)C(Cc1ccccc1)n1c(=S)[nH]c2ccccc2c1=O (stereo unspecified) | x | x | -2%
COc1cc(S(=O)(=O)NCc2ccccc2)ccc1F | 11 | -8% | -15%

From PubChem BioAssay
